Six1-Eya2 blk = qHTS Assay for Inhibitors of the Six1/Eya2 Interaction; activity change, % (test concentration not listed); AlphaScreen GST-Six1/His-Eya2 binding, biochemical; hits give low values; Homeobox protein SIX1 (Homo sapiens) + Protein phosphatase EYA2 (Homo sapiens), …; 0.56% of 360,000 active
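Homogeneous AlphaScreen proximity assay pairing GST-Six1 with His-tagged Eya2 (added as 5X mix: 250 nM and 500 nM) in 50 mM Tris pH 8.0, 300 mM NaCl, 1 mM TCEP. Glutathione donor and nickel acceptor beads; 1 h, 37 °C, dark.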
Eya2 inh = qHTS Assay for Inhibitors of the Phosphatase Activity of Eya2; recombinant Eya2, OMFP fluorescence dephosphorylation (OMFP is methylfluorescein phosphate); Potency, µM (series often up to 76.9 µM), for inactives: at the top dose activity, negative = inhibition, most hits filed as inhibitors; 0.006% of 330,000 active; AID 488837, 2010; active means well fitted inhibition curve with a large enough effect; inconclusive means small, poorly fitted or top-dose-only effect, or effect the other way; further: potency means the concentration at half of the fitted maximal effect
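Eya2 (0.2 uM) preincubated 10 min at ambient with compound, then OMFP substrate added at 50 uM; 10 min reaction in 50 mM HEPES pH 7.5, 50 mM NaCl, 5 uM MgCl2, 0.05% BSA, 1 mM DTT. Fluorescence read at Ex 485/Em 525 nm.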
CtBP-E1A inh = qHTS Assay for Inhibitors of the CtBP/E1A Interaction | AlphaScreen GST-E1A/His-CtBP binding, 1536-well; hits give low values | 0.49% of 340,000 active | AID 651724, 2012 | activity change, % (test concentration not listed)
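Steps: dispense buffer (Tris pH 8.0, NaCl 300 mM, TCEP 1 mM, BSA, Tween 20); add 5X protein mix (GST-E1A, His-CtBP, 125 nM each); pin 23 nL compound; 2 h at 37 °C, dark; add 5X beads (50 ug/mL); 1 h; read.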
PI4K2A inh = qHTS for small molecular inhibitors of PI4K2A; purified PI4K2A, ADP-Glo luminescence, 1 h; hits give low values; activity change, negative = inhibition, % at 76.9 µM; 0.13% of 420,000 active; AID 1346378, 2018; in the data active means activity change below about -50%; inconclusive means mostly about -30% to -49%;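 further: -100% = wells without enzyme as full effect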
Target sequence (Q9BTU6 whole entry, looked up): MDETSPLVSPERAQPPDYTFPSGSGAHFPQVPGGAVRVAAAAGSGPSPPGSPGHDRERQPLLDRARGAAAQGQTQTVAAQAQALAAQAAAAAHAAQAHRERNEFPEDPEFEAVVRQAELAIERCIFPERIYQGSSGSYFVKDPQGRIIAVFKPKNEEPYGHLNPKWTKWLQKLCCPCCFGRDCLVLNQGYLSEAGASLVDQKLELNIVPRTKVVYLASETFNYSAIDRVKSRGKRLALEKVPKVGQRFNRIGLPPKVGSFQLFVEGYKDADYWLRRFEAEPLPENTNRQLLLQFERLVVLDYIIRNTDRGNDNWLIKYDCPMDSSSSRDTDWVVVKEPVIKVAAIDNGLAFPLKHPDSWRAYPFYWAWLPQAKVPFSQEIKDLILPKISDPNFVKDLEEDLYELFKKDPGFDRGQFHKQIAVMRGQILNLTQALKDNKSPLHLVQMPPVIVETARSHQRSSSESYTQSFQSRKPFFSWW
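ADP-Glo luminescence measured ADP generated by PI4K2A enzyme (4 ug/mL before mixing) with 1.2 mM PI substrate (pre-mix) and 300 microM ATP (pre-mix). Tris pH7.5 buffer with MgCl2, Triton X-100; 1 h reaction at ambient temperature.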
CCT modulator = High-Throughput Screening for Modulators of Cytosolic Chaperonin Activity. purified chaperonin ATPase assay, HTRF ADP detection, 30 min. activity change, % (no concentration beside the values), hits read low. 0.3% of 360,000 active; in the data active means activity change below about -30%
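TRiC at 40 or 20 nM final (batch-dependent) in 30 mM Tris pH 7.4, 100 mM KCl, 5 mM MgCl2, 1 mM DTT, with compound at single 76 uM and 10 uM ATP, 30 min at 37 deg C. ADP detected by HTRF Transcreener, 665/615 ratio.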
Numbers without * were called inactive. Compounds with a hit are over-represented: about 0.97% of the library has one in this group of screens. Unless noted, no stated cut-off is given here; in the data, active means activity change below about -65%; inconclusive means mostly about -30% to -63%; inactive means weaker than that. Unless noted, on the % scale 0 is the no-effect control and ±100 the full control effect.

For CCCCNc1c(-c2ccccn2)nc2nc(C)cc(C)n12 the results were Six1-Eya2 blk -88*, CtBP-E1A inh inconclusive, PI4K2A inh -4 and CCT modulator 0.
Screening COc1cccc(/C=N/NC(=O)C[n+]2ccccc2)c1O returned Six1-Eya2 blk -87*, Eya2 inh -2%, CtBP-E1A inh -88*, PI4K2A inh -3 and CCT modulator -2.
Cc1ccc2c(CC(=O)NCc3ccccc3)coc2c1C was read as PI4K2A inh 3.
`COc1ccc(N2CCC(CNC(=S)Nc3cc(C)ccc3C)C2)cc1` (configuration not stated) gave Six1-Eya2 blk -69*, Eya2 inh 3%, PI4K2A inh 3 and CCT modulator 1.
For CC(=O)Nc1cccc(NC(=O)c2cccc(-c3ccc(O)cc3)c2)c1 the results were Six1-Eya2 blk 2, Eya2 inh 3%, CtBP-E1A inh 0, PI4K2A inh -9 and CCT modulator -70*.
CCOc1ccc(-n2c(SCC(=O)NC(C)CC)nc3n[nH]c(C)c3c2=N)cc1 (configuration not stated) was read as Six1-Eya2 blk -14, Eya2 inh 12%, CtBP-E1A inh inconclusive, PI4K2A inh -13 and CCT modulator -1.
Cc1ccc(CNC(=O)c2ccc(-n3cnc4cccnc43)cc2)cc1 was read as PI4K2A inh 3.
For COc1cccc(/C=N/NC(=O)c2[nH]c(C)c(C(=O)N/N=C/c3cccc(OC)c3O)c2C)c1O the results were Six1-Eya2 blk -92*, Eya2 inh -10%, CtBP-E1A inh -1, PI4K2A inh -10 and CCT modulator 2.
`CC(/C=C/c1ccccc1)=N/NC(=O)c1cnccn1` gave Six1-Eya2 blk -86*, Eya2 inh 0%, CtBP-E1A inh -5, PI4K2A inh 0 and CCT modulator 0.
`CSc1ccc(-c2cnc(N3CCC(C(N)=O)CC3)s2)cc1` gave PI4K2A inh -3.
O=C(CSC1=NNC(c2ccccn2)S1)Nc1ccc(C(F)(F)F)cc1 (configuration not stated) was read as Six1-Eya2 blk -91*, Eya2 inh -5%, CtBP-E1A inh -95*, PI4K2A inh 7 and CCT modulator 1.
O=[N+]([O-])c1ccc(C=Nc2cccc3ccccc23)s1 was read as Six1-Eya2 blk inconclusive, Eya2 inh 9%, CtBP-E1A inh -70*, PI4K2A inh -7 and CCT modulator 7.
CCOc1ccc(NC(=O)CSc2ccc3nnc(-c4cccnc4)n3n2)cc1 was read as Six1-Eya2 blk -18, Eya2 inh -15%, CtBP-E1A inh -3, PI4K2A inh 5 and CCT modulator -1.
Screening NC(Cc1ccc(F)cc1)c1csc(Nc2cc(NCc3ccco3)ncn2)n1 (configuration not stated) returned Six1-Eya2 blk inconclusive, CtBP-E1A inh -76*, PI4K2A inh -8 and CCT modulator -1.
Screening Cc1ccc(/C=C/c2nc3ccccc3n2S(=O)(=O)c2cccc(Cl)c2)cc1 returned PI4K2A inh -63*.
Screening O=C(O)C1Nc2c(O)cccc2C2C=CCC12 (configuration not stated) returned Six1-Eya2 blk 0, Eya2 inh 2%, CtBP-E1A inh -82*, PI4K2A inh inconclusive and CCT modulator -7.
COc1ccc(OC)c(-n2c(SCC(=O)Nc3cccc(S(N)(=O)=O)c3)nc3ccccc3c2=O)c1 was read as Six1-Eya2 blk -1, Eya2 inh 1%, CtBP-E1A inh -5, PI4K2A inh -9 and CCT modulator -40*.
COc1cc(/C=N/NC(=S)Nc2cccc(C(=O)O)c2)ccc1O was read as Six1-Eya2 blk -22, Eya2 inh -3%, CtBP-E1A inh -27, PI4K2A inh 2 and CCT modulator -1.

Assay outcomes (PubChem BioAssay)
